# Screening results: PubChem, several laboratories
# ALR inh – inhibitors of human ALR sulfhydryl oxidase, primary screen, biochemical, H2O2 detection, HRP-luminol luminescence, single point | FAD-linked sulfhydryl oxidase ALR (Homo sapiens), P55789 | purified ALR, DTT oxidation | inhibition, % (no concentration beside the values) | 290,000 compounds, 3.8% hits;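 active = mean replicate inhibition above about 79%, with every replicate also reaching it, limit read from the data; inconclusive = only one of the two criteria met; inactive = mean below limit and not every replicate reaching it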
# Target sequence (P55789 whole entry, looked up): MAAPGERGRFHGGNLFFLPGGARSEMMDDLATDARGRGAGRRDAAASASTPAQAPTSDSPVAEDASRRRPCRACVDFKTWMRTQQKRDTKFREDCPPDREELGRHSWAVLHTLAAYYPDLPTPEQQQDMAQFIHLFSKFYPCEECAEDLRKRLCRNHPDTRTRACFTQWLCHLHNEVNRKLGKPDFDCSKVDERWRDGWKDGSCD
# A3A deaminase – APOBEC3A ssDNA deaminase inhibitors, primary screen, selectivity assay for APOBEC3G inhibitor project, biochemical, FAM/TAMRA oligo cleavage fluorescence | DNA dC->dU-editing enzyme APOBEC-3A (Homo sapiens), P31941 | recombinant A3A, FAM/TAMRA ssDNA deamination fluorescence | inhibition, % at 20 µM | 330,000 compounds, 0.41% hits | AID 493011, 2011;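 active = at least 40% inhibition at 20 µM here, with at most 30% in a related deaminase screen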;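 note: plate controls were A3A with DMSO for no effect and wells lacking A3A enzyme for full effect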
# Target sequence (P31941 whole entry, looked up): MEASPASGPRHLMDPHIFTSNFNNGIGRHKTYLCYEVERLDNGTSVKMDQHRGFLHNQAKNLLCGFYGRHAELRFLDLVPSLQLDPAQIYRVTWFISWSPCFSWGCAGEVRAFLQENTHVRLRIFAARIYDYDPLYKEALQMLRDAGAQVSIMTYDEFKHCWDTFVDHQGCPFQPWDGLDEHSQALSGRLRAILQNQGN
# Yeast superoxide – reduction of superoxide in aged yeast, primary screen, HTS; superoxide response (% of plate mean), % at 10 µM; S. cerevisiae aged cells, superoxide DHE fluorescence; hits give low values; 330,000 compounds, 0.18% hits; AID 2690, 2010;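 active = superoxide response under a set limit, about three screen SD below normal, cut at about 65% in these data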;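 note: yeast aged for seven days with compound at 30 °C before DHE staining; 100% = average MFI of all compound-treated wells on the plate with controls excluded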
# PfM18AAP inh-1 – PfM18AAP inhibitors, malaria aminopeptidase, primary screen, biochemical, QFRET, recombinant enzyme. M18 aspartyl aminopeptidase (Plasmodium falciparum 3D7). H-Glu-NHMec fluorogenic cleavage. inhibition, % at 7.35 µM. 290,000 compounds, 1.2% hits;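 active = inhibition above the campaign mean inhibition over all tested compounds plus 3 SD, cut at about 28% in these data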;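 note: 0% = plate median of test compound wells and 100% = 2 mM ZnCl2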
# APOBEC3G inh – APOBEC3G DNA deaminase inhibitors, primary screen, biochemical, fluorescence, single-stranded DNA substrate, uHTS. recombinant A3G, ssDNA deamination FAM/TAMRA fluorescence. inhibition, % at 20 µM. 330,000 compounds, 0.28% hits;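 active = inhibition of at least 40% at 20 µM, with no more than 30% in the related APOBEC3A deaminase screen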;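 note: plate controls were DMSO wells with A3G for no effect and wells lacking A3G enzyme for full effect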
# NRP1-CendR mod – modulators of CendR peptide binding to NRP-1, primary screen, biochemical, fluorescence polarization, uHTS | 360,000 compounds, 0.85% hits | FAM-RPARPAR peptide binding to NRP-1 | inhibition, % at 25 µM | AID 602438, 2012;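 active = inhibition or corrected inhibition above about 18%, plus a signal ratio from 0.5 to 1.5, limit read from the data, passing the limit was not always enough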
# PfM18AAP inh-2 – PfM18AAP inhibitors, malaria aminopeptidase, confirmation, biochemical, QFRET, recombinant enzyme, triplicate; shares compounds with PfM18AAP inh-1; H-Glu-NHMec fluorogenic cleavage; inhibition, % at 7.35 µM; 2,400 compounds, 28% hits; AID 2170, 2009;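 active = mean inhibition over replicate wells above the hit cutoff set for the earlier primary screen, cut at about 29% in these data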;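 note: 0% = median of test compound wells and 100% = 2 mM ZnCl2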
# CTSL1 counter – cathepsin L1 inhibitors, retest, confirmation, counter-screen for PFM18AAP inhibitor project, biochemical, QFRET, triplicate; shares compounds with PfM18AAP inh-1; purified cathepsin L1, Z-Leu-Arg-MCA fluorescence; inhibition, % at 5.96 µM; 2,400 tested, under 10 active; AID 2178, 2009;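 active = average inhibition across replicates above the hit cutoff set in the earlier primary screen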;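 note: 0% = median of test compound wells and 100% = Z-Phe-Ala-diazomethylketone 1 µM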
# CR mimetic CP – superoxide lowering in aged yeast cells, confirmation, cherry picked compounds; 850 compounds, 1% hits; S. cerevisiae aging, superoxide DHE fluorescence; hits give low values; shares compounds with Yeast superoxide; superoxide response (% of plate), % at 10 µM;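 active = superoxide signal below 65% of the plate average of sample wells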;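 note: cells aged with compound for 7 days at 30 degrees C before staining; 100% equals mean DHE fluorescence of all compound wells on the plate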
# DHE counter – DHE quenching or ROS scavenging interference in aged yeast, artefact control for yeast caloric restriction mimetic project, S. cerevisiae BY4741, flow cytometry. shares compounds with Yeast superoxide. DHE fluorescence; hits give low values. fluorescence response, % at 10 µM. 850 tested, under 10 active. AID 435000, 2010;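 active = fluorescence response below 15%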;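 note: percent of the mean fluorescence averaged over all compound wells on the plate; lower means stronger quenching of DHE signal or ROS scavenging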
# APOBEC3G confirm – APOBEC3G deaminase inhibitor retest, confirmation, biochemical, fluorescence, single-stranded DNA substrate, single concentration | shares compounds with APOBEC3G inh | recombinant A3G ssDNA deaminase, UDG/FAM-TAMRA fluorescence | inhibition, % at 20 µM | 890 compounds, 72% hits;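 active = inhibition reaching a set limit in any replicate at 20 µM, the limit being 80% of the first screen's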
# UDG ctr A3G – E. coli UDG inhibitors, confirmation, counter-screen for APOBEC3G inhibitor project, biochemical, single concentration, fluorescence, FAM/TAMRA oligo | shares compounds with APOBEC3G inh | UDG counterscreen | inhibition, % at 20 µM | 710 tested, under 10 active | AID 504715, 2011;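 active = compounds giving 40% or more inhibition at 20 µM in any one of the three replicates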;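 note: plate controls were DMSO wells with UDG and oligo for no effect and DMSO wells lacking both for full effect; inhibitors lower the FAM signal released by uracil excision and alkaline cleavage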
# Target sequence (P12295 whole entry, looked up): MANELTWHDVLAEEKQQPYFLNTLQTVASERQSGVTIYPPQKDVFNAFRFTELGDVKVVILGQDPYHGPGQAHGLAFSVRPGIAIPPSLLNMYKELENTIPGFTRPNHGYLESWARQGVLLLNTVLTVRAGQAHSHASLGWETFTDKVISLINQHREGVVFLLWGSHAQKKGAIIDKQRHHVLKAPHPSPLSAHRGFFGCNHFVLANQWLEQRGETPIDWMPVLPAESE
# * marks the source's active call; other numbers are inactive results; ? = inconclusive; nt = no result given. This is a sample that favours compounds with a hit; in the whole collection about 5.2% have one here.
SMILES,ALR inh,A3A deaminase,Yeast superoxide,PfM18AAP inh-1,APOBEC3G inh,NRP1-CendR mod,PfM18AAP inh-2,CTSL1 counter,APOBEC3G confirm,UDG ctr A3G,others
Cc1ccc(N=C(NOC(=O)c2ccccc2)c2nonc2N)c(C)c1,nt,2,90,6,3,-10,nt,nt,nt,nt,
COCCCNC(=S)NNC(=S)Nc1ccccc1,96*,2,108,40*,42*,0,-14,6,72*,2,
O=C(CN1C(=O)S/C(=C\C=C\c2ccccc2)C1=O)Nc1cccc(O)c1,13,5,110,8,-5,1,nt,nt,nt,nt,
S=c1nc(-c2ccco2)[nH][nH]1,99*,-2,94,44*,81*,16,10,-2,94*,-4,
Cc1[nH]n(-c2ccccc2)c(=O)c1/C=N/O,22,-4,113,-7,-6,-5,nt,nt,nt,nt,
CCOC(=O)c1c(NC(C)=O)sc2c1CCC(C=O)=C2Sc1ccccc1,1,-4,96,40*,41*,-45,-21,1,2,3,
COCCNC(=O)c1ccc(N2CC3CC(C2)c2cccc(=O)n2C3)c(NC(=O)c2ccccc2Br)c1 (stereo not given),nt,nt,nt,nt,nt,-14,nt,nt,nt,nt,
Cc1ccc(N2CCN(C(=O)c3ccccc3Br)CC2)c(C)c1,-8,0,98,5,-8,1,nt,nt,nt,nt,CR mimetic CP=102;DHE counter=96
Cc1[nH]n(-c2ccccc2)c(=S)c1C=NCCCN=Cc1c(C)[nH]n(-c2ccccc2)c1=S,5,5,104,59*,62*,7,-4,1,54*,-3,
CC(C)Cn1c(-c2ccccc2F)n[nH]c1=S,5,-5,122,32*,41*,2,1,-1,82*,0,
O=c1cc(-c2ccccc2)nc2cc(-c3ccc(F)cc3)[nH]n12,-3,-4,106,nt,-1,-9,nt,nt,nt,nt,CR mimetic CP=92;DHE counter=94
Cc1ccc(CN2CCSc3ccc(C(=O)N4CCN(c5ncccn5)CC4)cc32)cc1,6,3,99,-6,1,-6,nt,nt,nt,nt,
Cc1ccccc1NC(=S)c1ccc2ccccc2n1,-3,-3,100,41*,42*,-64,-24,3,40*,1,
COc1ccc(NC(=O)CCN2C(=O)c3cccc([N+](=O)[O-])c3C2=O)cc1,-11,-5,104,3,-6,1,nt,nt,nt,nt,
COCCCNC(=S)NNC(=S)Nc1ccc(F)cc1F,10,-1,107,32*,55*,9,-19,3,86*,-8,
O=c1c2ccccc2cnn1Cc1n[nH]c(=S)n1-c1ccc(Cl)cc1,?,-2,101,35*,42*,-8,5,-8,77*,-3,
CC(=O)c1cc(C(=O)c2ccccc2)sc1Nc1ccccc1,-4,1,93,-7,-1,-1,nt,nt,nt,nt,
CC(C)CNC(=S)NNC(=O)c1csc2c1CCC(C)C2 (stereo not given),7,0,59*,2,-3,1,nt,nt,nt,nt,CR mimetic CP=91;DHE counter=89
Cc1nc2cc(-c3ccccc3)[nH]n2c(=O)c1C,3,-6,96,4,-5,-3,nt,nt,nt,nt,CR mimetic CP=94;DHE counter=93
CCc1ccc(NC(=O)NCCCN2CCCC2=O)cc1,-5,-4,103,-2,-8,-2,nt,nt,nt,nt,
O=P1(O)C=C(c2ccccc2)OC(c2ccccc2)=C1,-15,-6,110,-7,-8,-7,nt,nt,nt,nt,
O=C(CSc1nc2cc(Cl)ccc2c(=O)n1Cc1ccco1)Nc1ccc(S(=O)(=O)N2CCOCC2)cc1,11,-5,101,4,-6,-9,nt,nt,nt,nt,
Cc1ccc(N2CSC3=C(C#N)C(c4cccs4)CC(=O)N3C2)cc1 (stereo not given),-14,13,104,33*,45*,-74,-6,6,59*,-2,
CCc1ccc(N2CSC3=C(C#N)C(c4cccs4)CC(=O)N3C2)cc1 (stereo not given),5,16,97,44*,49*,-50,-5,1,50*,-2,
COc1ccc(C2CC(=O)N3CN(c4ccc(C)c(Cl)c4)CSC3=C2C#N)cc1OC (stereo not given),-8,-2,90,35*,45*,-43,-4,-2,19,-2,
SMILES,ALR inh,A3A deaminase,Yeast superoxide,PfM18AAP inh-1,APOBEC3G inh,NRP1-CendR mod,PfM18AAP inh-2,CTSL1 counter,APOBEC3G confirm,UDG ctr A3G,others
CCOC(=O)[C@]12CCCC=C1N(Cc1ccc(Cl)cc1Cl)C(=O)[C@H](CC(=O)NCCC(C)C)C2,nt,nt,nt,nt,nt,-2,nt,nt,nt,nt,
CC1CCC2(CC1)NC(=S)N(c1ccccc1)N2 (stereo not given),93*,0,86,45*,61*,-12,-24,2,23*,3,
O=C(COC(=O)Cc1n[nH]c(=O)c2ccccc12)NNC(=O)c1ccc(Br)cc1,20,-1,87,nt,-6,10,nt,nt,nt,nt,
O=C(NCCc1c[nH]c2ccccc12)c1cc([N+](=O)[O-])cc([N+](=O)[O-])c1,-3,1,109,12,-1,7,nt,nt,nt,nt,
COc1cc(NC(=O)CSc2ccc(-c3ccccn3)nn2)cc(OC)c1,-3,3,101,-1,-6,-4,nt,nt,nt,nt,CR mimetic CP=102;DHE counter=124
CCCN(CCC)CC(O)Cn1c2ccccc2c2ccccc21 (stereo not given),nt,2,80,4,-7,2,nt,nt,nt,nt,CR mimetic CP=97;DHE counter=94
